# Experiments:
# Test in all cases: protein-binding microarray (PBM); PBM: ~300 nM protein, 6 mM HEPES pH 7.8, 80 mM KCl, 0.5 mM EDTA, 0.5 mM EGTA, 6% glycerol, 35 ng/ul poly-dIdC, 1% milk, 1 h, room temperature; Ap Aiptasia and Nv Nematostella (sea anemones) / Co Capsaspora / Aq Amphimedon (sponge) / Dm Drosophila / Hu human; RHD is the Rel homology domain; high values mean tight binding
# Conditions in all cases: dsDNA, one strand shown
# [1] = target: T1, GST-Ap-NF-kB RHD (Exaiptasia pallida (Aiptasia), UniProt A0A913YAJ5 2-422)
# T1 sequence: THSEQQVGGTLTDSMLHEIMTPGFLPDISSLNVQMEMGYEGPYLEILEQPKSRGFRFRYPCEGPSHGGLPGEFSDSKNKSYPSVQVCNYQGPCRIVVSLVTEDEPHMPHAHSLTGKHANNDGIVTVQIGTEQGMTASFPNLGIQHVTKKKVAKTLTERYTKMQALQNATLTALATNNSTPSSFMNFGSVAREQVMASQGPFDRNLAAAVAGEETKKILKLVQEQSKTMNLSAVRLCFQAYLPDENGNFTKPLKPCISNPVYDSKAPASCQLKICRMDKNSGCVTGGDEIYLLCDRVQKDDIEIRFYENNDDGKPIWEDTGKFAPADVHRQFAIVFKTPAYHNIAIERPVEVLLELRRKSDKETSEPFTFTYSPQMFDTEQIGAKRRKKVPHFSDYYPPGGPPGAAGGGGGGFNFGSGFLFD
# [2] = target: T2, GST-Nv-NF-kB (Cys allele) (Nematostella vectensis, UniProt E5G601 2-411)
# T2 sequence: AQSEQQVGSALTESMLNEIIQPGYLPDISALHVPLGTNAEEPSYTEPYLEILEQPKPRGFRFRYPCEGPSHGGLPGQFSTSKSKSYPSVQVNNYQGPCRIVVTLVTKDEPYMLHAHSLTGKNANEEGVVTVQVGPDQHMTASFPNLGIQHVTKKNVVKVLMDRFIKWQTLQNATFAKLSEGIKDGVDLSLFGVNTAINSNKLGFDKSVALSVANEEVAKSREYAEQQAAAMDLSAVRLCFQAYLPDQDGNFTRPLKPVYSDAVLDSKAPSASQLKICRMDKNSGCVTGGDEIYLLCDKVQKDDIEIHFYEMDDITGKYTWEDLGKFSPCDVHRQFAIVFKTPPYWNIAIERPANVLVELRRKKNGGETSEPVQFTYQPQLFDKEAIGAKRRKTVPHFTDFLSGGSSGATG
# [3] = target: T3, GST-Co-NF-kB (Capsaspora owczarzaki, UniProt F1ARL5 200-546)
# T3 sequence: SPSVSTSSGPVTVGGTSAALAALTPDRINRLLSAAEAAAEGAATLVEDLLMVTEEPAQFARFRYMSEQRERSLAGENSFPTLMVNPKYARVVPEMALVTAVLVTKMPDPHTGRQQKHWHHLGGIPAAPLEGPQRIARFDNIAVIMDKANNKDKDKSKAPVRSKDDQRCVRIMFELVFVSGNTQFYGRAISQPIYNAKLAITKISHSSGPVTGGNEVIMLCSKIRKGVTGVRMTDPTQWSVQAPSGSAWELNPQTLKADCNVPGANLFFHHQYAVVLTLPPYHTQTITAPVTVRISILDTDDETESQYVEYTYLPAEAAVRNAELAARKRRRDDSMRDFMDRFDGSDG
# [4] = target: T4, GST-Dm-Relish (Drosophila melanogaster, UniProt Q94527 99-473)
# T4 sequence: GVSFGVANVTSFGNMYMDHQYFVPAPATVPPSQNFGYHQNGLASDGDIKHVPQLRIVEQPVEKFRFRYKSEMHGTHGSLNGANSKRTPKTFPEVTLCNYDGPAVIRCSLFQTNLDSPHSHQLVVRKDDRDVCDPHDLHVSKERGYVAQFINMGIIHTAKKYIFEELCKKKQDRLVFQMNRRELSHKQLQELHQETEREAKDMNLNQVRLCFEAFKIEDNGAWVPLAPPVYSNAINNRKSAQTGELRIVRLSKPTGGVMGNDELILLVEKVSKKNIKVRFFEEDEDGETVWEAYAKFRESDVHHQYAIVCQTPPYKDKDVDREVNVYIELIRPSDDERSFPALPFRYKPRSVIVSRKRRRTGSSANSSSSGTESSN
# [5] = target: T5, GST-Aq-NF-kB (Amphimedon queenslandica, UniProt A9Y5G7 2-389)
# T5 sequence: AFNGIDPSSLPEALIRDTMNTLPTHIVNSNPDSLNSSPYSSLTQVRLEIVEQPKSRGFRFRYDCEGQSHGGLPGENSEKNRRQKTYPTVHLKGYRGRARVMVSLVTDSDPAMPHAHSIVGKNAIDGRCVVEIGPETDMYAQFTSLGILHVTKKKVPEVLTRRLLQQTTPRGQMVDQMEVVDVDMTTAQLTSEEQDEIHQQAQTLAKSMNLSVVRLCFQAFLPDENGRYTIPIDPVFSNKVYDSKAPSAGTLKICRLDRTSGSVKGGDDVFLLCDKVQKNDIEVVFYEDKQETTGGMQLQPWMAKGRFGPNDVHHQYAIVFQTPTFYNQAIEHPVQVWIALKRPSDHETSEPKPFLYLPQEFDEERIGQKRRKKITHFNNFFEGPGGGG
Sequence,binding signal [1] [z-score],binding signal [2] [z-score],binding signal [3] [z-score],binding signal [4] [z-score],binding signal [5] [z-score]
CCGATTAACATCAGGGGTAAAACTGATGTTAATCGGGTCTTGATTCGCTTGACGCTGCTG,2.3,1.97,6.26,1.85,2.73
CCGATTAACATCAAATTGCCCCCTGATGTTAATCGGGTCTTGATTCGCTTGACGCTGCTG,4.13,3.94,4.71,3.33,4.88
CCGATTAACATCAGGGAATACCATGATGTTAATCGGGTCTTGATTCGCTTGACGCTGCTG,3.14,2.92,2.08,6.8,4.48
CCGATTAACATCAGATTTCCCACTGATGTTAATCGGGTCTTGATTCGCTTGACGCTGCTG,1.83,3.74,3.15,2.02,2.32
CCGATTAACATCAGGGGAGTATATGATGTTAATCGGGTCTTGATTCGCTTGACGCTGCTG,4.78,3.81,4.7,2.18,3.95
CCGATTAACATCAGGGAATTCACTGATGTTAATCGGGTCTTGATTCGCTTGACGCTGCTG,4.74,5.33,3.01,8.25,6.46
CCGATTAACATCAGGAAATCCCATGATGTTAATCGGGTCTTGATTCGCTTGACGCTGCTG,4.15,3.68,1.17,8.1,5.09
CCGATTAACATCAACATGGGAATTGATGTTAATCGGGTCTTGATTCGCTTGACGCTGCTG,1.01,2.42,1.5,,1.89
CCGATTAACATCAAAAAACCCACTGATGTTAATCGGGTCTTGATTCGCTTGACGCTGCTG,2.65,2.49,1.66,5.49,3.61
CCGATTAACATCAGGGGGTGAAATGATGTTAATCGGGTCTTGATTCGCTTGACGCTGCTG,3.26,3.42,6.99,3.46,3.93
CCGATTAACATCAGGCACCCCCCTGATGTTAATCGGGTCTTGATTCGCTTGACGCTGCTG,5.14,3.21,2.79,5.16,4.88
CCGATTAACATCAGGCCCCCCCCTGATGTTAATCGGGTCTTGATTCGCTTGACGCTGCTG,5.7,4.06,3.96,6.13,5.74
CCGATTAACATCAGGGGGTATACTGATGTTAATCGGGTCTTGATTCGCTTGACGCTGCTG,5.81,3.11,4.82,6.38,4.14
CCGATTAACATCACAATACCCCCTGATGTTAATCGGGTCTTGATTCGCTTGACGCTGCTG,7.39,4.51,4.26,4.2,4.87
CCGATTAACATCAAGTATTCCCATGATGTTAATCGGGTCTTGATTCGCTTGACGCTGCTG,2.44,2.26,3.57,2,1.85
CCGATTAACATCAGGGGAGGTACTGATGTTAATCGGGTCTTGATTCGCTTGACGCTGCTG,4.21,3.43,3.96,6.44,4.35
CCGATTAACATCAAATATACCCATGATGTTAATCGGGTCTTGATTCGCTTGACGCTGCTG,2.13,2.41,1.8,2.31,2.52

Sequence,binding signal [1] [z-score],binding signal [2] [z-score],binding signal [3] [z-score],binding signal [4] [z-score],binding signal [5] [z-score]
CCGATTAACATCAAGGGATTCCCTGATGTTAATCGGGTCTTGATTCGCTTGACGCTGCTG,6.28,5.98,2.7,9.45,6.56
CCGATTAACATCAGAAGTTCCCATGATGTTAATCGGGTCTTGATTCGCTTGACGCTGCTG,2.2,2.3,2.44,3.27,2.82
CCGATTAACATCAGGAACACCCCTGATGTTAATCGGGTCTTGATTCGCTTGACGCTGCTG,3.14,1.33,1.86,3.5,4.23
CCGATTAACATCAGAATATCCCATGATGTTAATCGGGTCTTGATTCGCTTGACGCTGCTG,2.05,1.17,1.46,1.8,1.86
CCGATTAACATCAGGAAACACCCTGATGTTAATCGGGTCTTGATTCGCTTGACGCTGCTG,3.05,2.79,1.1,4.19,6.01
CCGATTAACATCACATTTTCCCATGATGTTAATCGGGTCTTGATTCGCTTGACGCTGCTG,2.42,3.68,3.98,1.33,2.13
CCGATTAACATCAGGGGATTAGATGATGTTAATCGGGTCTTGATTCGCTTGACGCTGCTG,4.5,4.8,2.75,3.13,3.91
CCGATTAACATCAAAAAGTTCCCTGATGTTAATCGGGTCTTGATTCGCTTGACGCTGCTG,4.61,5.3,4.37,6.54,5.9
CCGATTAACATCAATATTTACCCTGATGTTAATCGGGTCTTGATTCGCTTGACGCTGCTG,1.68,3.08,3.33,1.66,2.34
CCGATTAACATCAGGGAAAACCATGATGTTAATCGGGTCTTGATTCGCTTGACGCTGCTG,3.89,5.15,4.31,5.57,5.29
CCGATTAACATCAGGGGAATGACTGATGTTAATCGGGTCTTGATTCGCTTGACGCTGCTG,5.81,6.43,3.9,5.22,5.09
CCGATTAACATCAGGATCTTCCCTGATGTTAATCGGGTCTTGATTCGCTTGACGCTGCTG,3.64,3.68,1.18,1.53,5.89
CCGATTAACATCAGAATAACCCCTGATGTTAATCGGGTCTTGATTCGCTTGACGCTGCTG,5.37,3.87,1.66,3.29,4.42
CCGATTAACATCATGCGGGAAAATGATGTTAATCGGGTCTTGATTCGCTTGACGCTGCTG,2.22,3.71,4.47,1.22,2.76
CCGATTAACATCAATATACCCCCTGATGTTAATCGGGTCTTGATTCGCTTGACGCTGCTG,6.61,4.24,6.57,3.69,4.03
CCGATTAACATCACGGGACCCCCTGATGTTAATCGGGTCTTGATTCGCTTGACGCTGCTG,6.47,3.01,1.75,6.84,3.7

# Reference: article PMC5700166
